Sampled rows, rich in hits. Any-hit rate of the full collection: about 5.4%.
MIN6 prolif – MIN6 beta-cell proliferation induction; proliferation, % at 10 µM; 330,000 compounds, 0.29% hits; MIN6 cells proliferation, ATPlite luminescence, 48 h; cells starved in 0.2% serum; 100% = growth in 10% serum;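 active means compounds whose signal lies at least 3.5 SD above the mean of all wells on their plate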;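 further: 0% = DMSO-treated cells in low-serum medium and 100% = 10% serum control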
Exocytosis inh – blocks lytic granule exocytosis | 360,000 compounds, 0.66% hits | AID 651702 | TALL-104 LAMP-1 surface exposure, flow cytometry; cells stimulated with thapsigargin and PMA | inhibition, % at 10 µM;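 active means inhibition above about 55%, limit read from the data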
PfM18AAP inh – PfM18AAP enzyme inhibition | recombinant PfM18AAP, H-Glu-NHMec fluorogenic cleavage | inhibition, % at 7.35 µM | 290,000 compounds, 1.2% hits;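 active means inhibition above the campaign mean inhibition over all tested compounds plus 3 SD, cut at about 28% in these data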;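 further: 0% = plate median of test compound wells and 100% = 2 mM ZnCl2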
ALR H2O2 inh – blocks human ALR sulfhydryl oxidase activity | purified ALR, DTT oxidation, H2O2 HRP-luminol luminescence | 290,000 compounds, 3.8% hits | AID 485317 | inhibition, % (test concentration not listed);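 active means mean replicate inhibition above about 79%, with every replicate also reaching it, limit read from the data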
Target sequence (P55789 whole entry, looked up): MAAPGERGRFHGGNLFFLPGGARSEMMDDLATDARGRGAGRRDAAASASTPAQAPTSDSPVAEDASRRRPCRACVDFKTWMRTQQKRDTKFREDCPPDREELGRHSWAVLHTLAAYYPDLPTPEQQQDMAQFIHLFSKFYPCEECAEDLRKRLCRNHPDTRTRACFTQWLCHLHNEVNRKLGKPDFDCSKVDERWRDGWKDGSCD
SMARCA2 activ – activators of SMARCA2 function. AID 652017. MG213 cells, MMTV-luciferase reporter, dexamethasone, overnight. 370,000 compounds, 1% hits. activation, % at 9.1 µM; in the data active means activation above about 7.8%;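 further: 0% = vehicle wells and 100% = reference activator wells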
GASC-1 inh – blocks human GASC-1 demethylase activity. inhibition, % at 2.35 µM. 330,000 compounds, 0.069% hits. Q9H3R0. GST-JMJD2C(1-420) H3K9me3 demethylation, DELFIA europium;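 active means more than half of a compound's replicate wells show inhibition beyond 50%, single wells judged on their own value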;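 further: signal counts dimethyl H3K9 product captured on neutravidin plate; 0% = median of DMSO wells and 100% = 0.3 times that DMSO median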
Target sequence (Q9H3R0 1-420 limits assumed): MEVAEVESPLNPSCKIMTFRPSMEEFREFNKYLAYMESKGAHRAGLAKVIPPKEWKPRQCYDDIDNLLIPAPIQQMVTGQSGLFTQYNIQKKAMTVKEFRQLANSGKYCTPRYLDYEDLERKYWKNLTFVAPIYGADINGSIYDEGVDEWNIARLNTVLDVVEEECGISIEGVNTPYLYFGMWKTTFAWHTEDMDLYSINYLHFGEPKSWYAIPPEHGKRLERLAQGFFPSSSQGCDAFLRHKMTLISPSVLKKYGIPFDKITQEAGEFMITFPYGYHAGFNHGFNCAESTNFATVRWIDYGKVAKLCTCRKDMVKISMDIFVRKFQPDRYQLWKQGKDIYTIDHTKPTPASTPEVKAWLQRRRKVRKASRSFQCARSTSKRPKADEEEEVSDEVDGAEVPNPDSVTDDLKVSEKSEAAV
SMARCA2 act conf – SMARCA2 activation, confirmation screen; activation, % at 9.1 µM; MG213 cells, MMTV-luciferase with dexamethasone, luminescence, overnight; MG213 cells expressing E1A, Rb sequestered; DMSO wells 0%, reference activator 100%; shares compounds with SMARCA2 activ; 3,500 compounds, 30% hits;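 active means activation above its plate's cutoff, the mean activation of tested wells plus 3 SD, cut at about 7.9% in these data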
GAL4-VP16 Luc – counter-screen for SMARCA2 activators: GAL4-VP16 luciferase reporter activation | shares compounds with SMARCA2 activ | 3,500 compounds, 41% hits | AID 686939 | HEK293 GAL4-VP16 pG5luc reporter, luciferase luminescence; scaled: DMSO wells 0%, SAHA wells 100% | activation, % at 9.1 µM;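 active means activation above the solvent-only control well mean plus 3 SD, averaged across control plates, cut at about 5.2% in these data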
* = called active by the depositor; / = no result given.

SMILES	MIN6 prolif	Exocytosis inh	PfM18AAP inh	ALR H2O2 inh	SMARCA2 activ	GASC-1 inh	SMARCA2 act conf	GAL4-VP16 Luc
CSc1nc(SCC(=O)NC(c2ccccc2)c2ccccc2)c2c3c(sc2n1)CN(C)CC3	-6	-1	-4	93*	12*	1	-4	0
COC(=O)[C@]12C[C@H](CC(=O)NCC34CC5CC(CC(C5)C3)C4)C(=O)N(CCc3ccc(OC)c(OC)c3)C1=C[C@H](C1CCCC1)O[C@@H]2C	/	/	/	/	-3	/	/	/
COc1ccc(-c2nc(-c3ccc(C(=O)O)cc3)no2)cc1	-5	-4	/	5	8.4*	2	8.4*	15*
CC(C)c1ccc(/C=C2\SC(N3CCCC3)=NC2=O)cc1	-3	9	8	-3	8.3*	14	1	-1
Cc1ccc(C)c(NC(=O)C2CC3CCC2C3)c1 (stereo unspecified)	-3	-4	4	1	1	14	/	/
Cc1cccc(N=NC(=S)NNc2cccc(C)c2)c1	/	13	/	/	8.7*	/	3	9.1*
C=CCc1cccc(/C=N/NC(=O)c2ccccc2Br)c1O	-6	-1	18	/	-1	-7	/	/
Cc1nc(NC(=O)c2ccc3c(c2)OCO3)ccc1Br	-1	-44	1	4	8.6*	6	6	14*
CC(=O)N(C)Cc1ccc(C(=O)CSc2nnc(C3CC3)n2C2CC2)cc1	0	0	/	46	-3	-2	/	/
Cn1ncc([N+](=O)[O-])c1C(=O)Nc1ccc(-c2nc3ccccc3[nH]2)cc1	-3	4	-9	1	9.6*	-5	12*	2
CC(C)c1ccc(O)c(NC(=S)NC(=O)c2cccnc2)c1	-5	0	20	14	3	1	/	/
[O-][n+]1ccccc1C(O)CSc1ccccc1 (stereo unspecified)	/	/	/	/	-1	/	/	/
CCOc1cc(/C=N/NC(N)=O)ccc1OC(=O)c1ccc(C)cc1	0	/	-20	9	/	36	/	/
CCOC(=O)c1ccc(COc2ccc(C(C)C)cc2)o1	-3	2	4	5	10*	4	13*	14*
CN1CCSc2ccc(C(=O)Nc3cc(F)ccc3F)cc21	-3	-4	4	10	11*	-7	3	12*
S=C(Nc1ccccc1)c1ccccn1	-7	0	10	/	8.2*	-3	30*	9.4*
COc1ccc(NC(=O)/C(Cl)=C(/Cl)S(=O)Cc2ccccc2)cn1 (stereo unspecified)	-4	39	-82	-7	-7	1	/	/
C/C(=N\Nc1cc(C(F)(F)F)ccc1Cl)c1ccncc1	-1	50	3	0	-3	9	/	/
Cc1nc(Cl)sc1C(=O)Nc1ccc(Cl)cc1	3	4	10	-16	2	4	/	/
CCCn1nnnc1NC(=O)c1ccc(C)cc1Cl	-1	1	1	0	8.0*	2	-1	0
CCNS(=O)(=O)c1ccc(OCCNS(C)(=O)=O)cc1	-3	-2	4	-3	8.1*	8	0	0
c1ccc2c(NCCCN3CCOCC3)c3ccccc3nc2c1	-7	/	7	5	15*	11	28*	1
CC(=O)Nc1cccc(NC(=O)CSc2ncc(C(=O)Nc3ccccc3)c(=O)n2C)c1	-5	1	/	/	12*	0	28*	2
CCOC(=O)[C@]12CCC=C1N(Cc1ccc(Cl)cc1Cl)C(=O)[C@H](CC(=O)N1CCSCC1)C2	/	-7	/	/	-7	/	/	/
Cc1ccccc1C(=O)NNC(=S)NC(=O)c1cccs1	-2	0	16	8	-1	9	/	/
SMILES	MIN6 prolif	Exocytosis inh	PfM18AAP inh	ALR H2O2 inh	SMARCA2 activ	GASC-1 inh	SMARCA2 act conf	GAL4-VP16 Luc
O=C(Nc1nc2cc3c(cc2s1)OCCO3)c1cccs1	-5	6	3	5	-3	3	/	/
CCn1c(=O)n(CC(=O)N2CCN(c3ccc(F)cc3)CC2)c(=O)c2ccccc21	/	/	/	/	-4	/	/	/
O=C(COC(=O)c1cccc(O)c1)c1ccccc1	6	-2	/	2	8.5*	-6	13*	4
COc1ccc(OCC(=O)Nc2cccc(-c3nc4ccccc4[nH]3)c2)cc1	1	6	-4	-7	1	4	/	/
COc1ccc(C(C)(C)C)cc1N1C(=O)[C@@H]2CSCCS(=O)(=O)N2C1=O	/	/	/	/	-3	/	/	/
O=C1c2ccccc2CN1c1ccccc1	-2	1	-13	-2	9.7*	-2	11*	9.8*
COCCn1nnnc1C(c1ccccc1)N1CCN(C)CC1 (stereo unspecified)	-2	-3	9	-11	0	4	/	/
Cc1ccc(NC(/C=C/N(C)C)=C/C(=O)C(F)(F)F)c(C)c1	-6	6	7	-4	-1	1	/	/
C[C@H](O)[C@@H]1CN2CCc3c([nH]c4c(-c5ccccc5)cccc34)[C@@H]2C[C@@H]1N(C)C(=O)c1ccco1	/	/	/	/	1	/	/	/
Cc1c(C)n(CCc2ccccc2)c2ncnc(NCCO)c12	0	11	-7	/	10*	-19	8.4*	10*
CCN(CC)CCCN(Cc1cc2cc3c(cc2[nH]c1=O)OCO3)C(=S)Nc1ccccc1OC	1	0	25	-11	2	5	/	/
Cc1ccc(/C=C/c2nnc(-c3cccc(C)c3)o2)cc1	-2	-1	0	-4	9.3*	15	2	1
Cc1c(-c2ccccc2)nc2ccccc2c1C(=O)NCc1cccs1	1	-6	4	-6	8.1*	-2	-2	1
Cc1[nH]nc2ncc(C(=O)c3cc(F)ccc3O)cc12	-1	-4	5	2	-5	-6	/	/
O=C(NCCc1ccccc1)OCc1cn(Cc2ccc(F)cc2)nn1	/	/	/	/	-2	/	/	/
Oc1ccc(/C=N/Nc2nccnc2Cl)cc1	-1	8	11	/	13*	17	7	7.5*
Cc1ccc(NNC(=O)c2c(F)cccc2Cl)cc1C	-1	-13	22	25	8.1*	7	1	1
Cc1sc2nc(COC(=O)CNC(=O)c3ccc(F)cc3Cl)[nH]c(=O)c2c1C	/	/	/	/	-5	/	/	/
COc1ccc(CN=C2NC(=O)CC(C(=O)Nc3ccc(F)cc3)S2)cc1 (stereo unspecified)	/	1	-2	-11	8.3*	-12	-1	-1
COc1cccc(NC(=O)/C=C/c2ccccc2[N+](=O)[O-])c1	0	12	4	/	10*	1	8.8*	15*

Screening results as filed in PubChem BioAssay.
